# Experimental data from PubChem BioAssay (EPA / NIEHS).
# Activity calls are given as the source filed them. The calls were made as follows: active = hit-call score of the fitted dose curve at least 0.9, where 1 is the maximum; inactive = score below 0.9.
# How the values were obtained:
# [1] = read-out: Thrombomodulin, THBD (gene 7056); test: BSK_CASM3C_Thrombomodulin: BioMAP Diversity Plus: CASM3C Assay for Thrombomodulin Biomarker Activity (AID 2283051); conditions: primary human coronary artery smooth muscle cells; actives raise or lower the signal;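 also: thrombomodulin protein level measured by ELISA 24 h after dosing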
# [2] = read-out: Tissue Factor, F3 (gene 2152); test: BSK_CASM3C_TissueFactor: BioMAP Diversity Plus: CASM3C Assay for Tissue Factor Biomarker Activity (AID 2283052); conditions: primary human coronary artery smooth muscle cells; actives raise or lower the signal;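 also: cell surface tissue factor protein level read by ELISA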
# [3] = read-out: Interferon-gamma inducible Protein 10 (IP10), CXCL10 (gene 3627); test: BSK_hDFCGF_IP10: BioMAP Diversity Plus: hDFCGF Assay for Interferon-gamma inducible Protein 10 (IP10) Biomarker Activity (AID 2283053); conditions: primary human foreskin fibroblasts; actives raise or lower the signal
# Method in brief: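 Primary foreskin fibroblasts, human; 24 h compound exposure; IP-10 by ELISA; bidirectional fit vs DMSO.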
# [4] = read-out: Urokinase-type plasminogen activator receptor (uPAR), PLAUR (gene 5329); test: BSK_CASM3C_uPAR: BioMAP Diversity Plus: CASM3C Assay for Urokinase-type plasminogen activator receptor (uPAR) Biomarker Activity (AID 2283054); conditions: primary human coronary artery smooth muscle cells; actives raise or lower the signal;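 also: cell-surface uPAR protein level quantified by ELISA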
# [5] = read-out: Vascular cell adhesion molecule 1 (VCAM1), VCAM1 (gene 7412); test: BSK_CASM3C_VCAM1: BioMAP Diversity Plus: CASM3C Assay for Vascular cell adhesion molecule 1 (VCAM1) Biomarker Activity (AID 2283055); conditions: primary human coronary artery smooth muscle cells; actives raise or lower the signal;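 also: VCAM-1 protein level quantified by ELISA on the cells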
# [6] = read-out: Collagen III, COL3A1 (gene 1281); test: BSK_hDFCGF_CollagenIII: BioMAP Diversity Plus: hDFCGF Assay for Collagen III Biomarker Activity (AID 2283056); conditions: primary human foreskin fibroblasts; actives raise or lower the signal
# Method in brief: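 hDFCGF primary human dermal fibroblasts; 24 h chemical exposure; collagen III by ELISA; bidirectional curve fit vs DMSO baseline (gain or loss of signal).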
# [7] = read-out: Epidermal growth factor receptor (EGFR), EGFR (gene 1956); test: BSK_hDFCGF_EGFR: BioMAP Diversity Plus: hDFCGF Assay for Epidermal growth factor receptor (EGFR) Biomarker Activity (AID 2283057); conditions: primary human foreskin fibroblasts; actives raise or lower the signal
# Method in brief: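 hDFCGF system, primary human foreskin fibroblasts; compound 24 h; EGFR measured by ELISA; DMSO = negative control/baseline; bidirectional fitting.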
# [8] = read-out: Interleukin-8 (IL8), CXCL8 (gene 3576); test: BSK_hDFCGF_IL8: BioMAP Diversity Plus: hDFCGF Assay for Interleukin-8 (IL8) Biomarker Activity (AID 2283058); conditions: primary human foreskin fibroblasts; actives raise or lower the signal
# Method in brief: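 ELISA read-out of IL-8 from primary human foreskin fibroblast cultures taken 24 h after dosing; values are bidirectional fits relative to DMSO vehicle.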
# [9] = BSK_hDFCGF_Proliferation: Cell Proliferation Assessment in the BioMAP Diversity Plus: hDFCGF Assay (AID 2283059); conditions: primary human foreskin fibroblasts;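 also: curves fitted for both rise and fall of signal versus DMSO baseline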
# Method in brief: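 Steps: dose primary human dermal fibroblasts (foreskin); […] fix in 10% TCA; stain with 0.1% SRB; read 560 nm; fit gain or loss of signal against DMSO.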
# [10] = read-out: Macrophage colony-stimulating factor (MCSF), CSF1 (gene 1435); test: BSK_hDFCGF_MCSF: BioMAP Diversity Plus: hDFCGF Assay for Macrophage colony-stimulating factor (MCSF) Biomarker Activity (AID 2283060); conditions: primary human foreskin fibroblasts; actives raise or lower the signal
# Method in brief: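 ELISA read-out of M-CSF in human dermal foreskin fibroblast cultures, 24 h after chemical dosing; gain or loss of signal fitted bidirectionally relative to DMSO baseline.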
SMILES,outcome [1],outcome [2],outcome [3],outcome [4],outcome [5],outcome [6],outcome [7],outcome [8],AC50 [9],AC50 [10],outcome [9],outcome [10],AC50 [6],AC50 [4],AC50 [7],AC50 [1],AC50 [5],AC50 [8]
CNC(=O)Oc1cccc2ccccc12,inactive,inactive,inactive,inactive,inactive,inactive,inactive,inactive,13.9 µM (active),29.7 µM (active),–,–,–,–,–,–,–,–
CC1(C)CON(Cc2ccccc2Cl)C1=O,inactive,inactive,inactive,inactive,inactive,inactive,inactive,inactive,–,–,inactive,inactive,–,–,–,–,–,–
CC(C)N1C(=O)c2ccccc2NS1(=O)=O,inactive,inactive,–,inactive,inactive,–,inactive,inactive,–,–,inactive,inactive,0.144 µM (active),–,–,–,–,–
CCNP(=S)(OC)O/C(C)=C/C(=O)OC(C)C (stereo not drawn),inactive,inactive,–,inactive,inactive,inactive,inactive,inactive,–,–,inactive,inactive,–,–,–,–,–,–
COP(=S)(OC)Oc1ccc([N+](=O)[O-])c(C)c1,inactive,inactive,–,inactive,inactive,–,inactive,inactive,24.2 µM (active),13.2 µM (active),–,–,22.7 µM (active),–,–,–,–,–
CCCC(=NOCC)C1=C(O)CC(CC(C)SCC)CC1=O (stereo not drawn),inactive,inactive,–,inactive,inactive,inactive,inactive,inactive,–,–,inactive,inactive,–,–,–,–,–,–
COC(=O)N(C(=O)N1CO[C@@]2(C(=O)OC)Cc3cc(Cl)ccc3C2=N1)c1ccc(OC(F)(F)F)cc1,inactive,inactive,–,inactive,inactive,inactive,inactive,inactive,7.63 µM (active),–,–,inactive,–,–,–,–,–,–
CCCCC(O)(Cn1cncn1)c1ccc(Cl)cc1Cl (stereo not drawn),inactive,inactive,–,inactive,inactive,–,inactive,inactive,22.9 µM (active),–,–,inactive,29.9 µM (active),–,–,–,–,–
Cn1c(-c2ccccc2)cc(-c2ccccc2)[n+]1C,inactive,inactive,–,inactive,inactive,–,inactive,inactive,5.37 µM (active),5.47 µM (active),–,–,10.1 µM (active),–,–,–,–,–
C=CCOC(=O)C(C)(C)OC(=O)c1cc(-n2c(=O)cc(C(F)(F)F)n(C)c2=O)ccc1Cl,inactive,inactive,–,–,inactive,inactive,–,inactive,–,1.88 µM (active),inactive,–,–,0.984 µM (active),0.98 µM (active),–,–,–
O=P(O)(O)CCCl,inactive,inactive,–,inactive,inactive,inactive,inactive,inactive,–,–,inactive,inactive,–,–,–,–,–,–
O=c1n(Cl)c(=O)n(Cl)c(=O)n1Cl,–,inactive,–,inactive,inactive,inactive,inactive,inactive,–,–,inactive,inactive,–,–,–,12.7 µM (active),–,–
CCSC(=O)N1CCCCCC1,inactive,inactive,–,inactive,inactive,inactive,inactive,inactive,–,–,inactive,inactive,–,–,–,–,–,–
CS(=O)(=O)c1cc(C(F)(F)F)ccc1C(=O)c1cnoc1C1CC1,inactive,inactive,–,inactive,inactive,inactive,inactive,inactive,–,–,inactive,inactive,–,–,–,–,–,–
COCc1cnc(C2=NC(C)(C(C)C)C(=O)N2)c(C(=O)O)c1 (stereo not drawn),inactive,inactive,–,inactive,inactive,inactive,inactive,inactive,–,–,inactive,inactive,–,–,–,–,–,–
COC(=O)NC(=S)Nc1ccccc1NC(=S)NC(=O)OC,inactive,inactive,–,inactive,inactive,inactive,inactive,inactive,29.8 µM (active),–,–,inactive,–,–,–,–,–,–
O=C1C2CC=CCC2C(=O)N1SC(Cl)(Cl)Cl (stereo not drawn),–,inactive,–,–,–,–,–,–,1.85 µM (active),6.29 µM (active),–,–,6.44 µM (active),32.2 µM (active),5.78 µM (active),4.74 µM (active),22.5 µM (active),12.1 µM (active)
Cc1cc(C)nc(Nc2ccccc2)n1,inactive,inactive,–,inactive,inactive,inactive,inactive,inactive,–,–,inactive,inactive,–,–,–,–,–,–
CN=C=S,inactive,inactive,–,inactive,inactive,inactive,–,inactive,–,–,inactive,inactive,–,–,5.42 µM (active),–,–,–
